Screen size: about 320,000 compounds; about 22,000 (6.9%) were called active. Not shown: some 27% with an inconclusive outcome. The list comes from a sample in which actives are over-represented; it also holds similar structures and randomly drawn compounds. Unmarked numbers belong to inactive results. Calls come from the whole dose curve; as a rule, active = well fitted inhibition curve with a large enough effect; inconclusive = small, poorly fitted or top-dose-only effect, or another doubt; inactive = no such curve, though single readings can be large or run the other way.
Experiment: Primary qHTS for delayed death inhibitors of the malarial parasite plastid, 96 hour incubation
Conditions: P. falciparum luciferase reporter growth; series mostly up to 28.7 µM; activity change, negative = inhibition: at the top concentration
In short: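 Two parasite generations (96 h, 37 C, 5% CO2) of compound exposure in infected erythrocytes (0.05% parasitemia, 2% hematocrit). Luciferase-reporter P. falciparum; decreased luminescence indicates inhibited growth, aimed at apicoplast-acting delayed death.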
% is set by controls: 0 for no effect and ±100 for the full control effect; potency is the fitted concentration of half-maximal effect.

| SMILES | activity change, negative = inhibition [%] | Potency |
| --- | --- | --- |
| C[C@@]12C(=O)N(c3cccc(Br)c3)C(=O)N1[C@H](c1ccc(Cl)cc1)[C@@H]1C(=O)N(C3CCCCC3)C(=O)[C@@H]12 | – | 16.5 µM (active) |
| CCCCn1c(N)c(N(CCC(C)C)C(=O)CC2OC(=O)c3ccccc32)c(=O)[nH]c1=O (stereo unspecified) | – | 4.65 µM (active) |
| Cc1ccc(S(=O)(=O)N(C)CC(=O)NCCc2c[nH]c3ccccc23)cc1 | -12.8 | – |
| O=C(NCCc1nnc2ccc(SCC(=O)N3CCOCC3)nn12)c1ccccc1 | 41.2 | – |
| O=C(Cn1cc(C(=O)C2CC2)c2ccccc21)Nc1ccccc1Cl | 15.4 | – |
| Nc1cc(N)nc(SCc2ccc(Cl)cc2)n1 | 4.96 | – |
| O=C1c2cccc3cccc(c23)C(=O)N1c1cccc(O)c1 | 8.72 | – |
| O=C1CC(c2cccc(F)c2)C2=C(CCCC2=O)N1 (stereo unspecified) | – | 9.28 µM (active) |
| CN(C)CCCSc1ccccc1NC(=O)/C=C/c1ccccc1 | – | 12 µM (active) |
| Cc1ccc(NS(=O)(=O)c2c(C)[nH]c(C)c2C(=O)N2CCCCC2)c(C)c1 | -29.1 | – |
| C[C@H](NC(=O)C1CC(=O)N(c2ccc3c(c2)OCO3)C1)C(=O)NCc1ccco1 (stereo partly specified) | 0.347 | – |
| COc1ccc(-c2csc(Nc3ccc(O)cc3)n2)cc1 | 37.7 | – |
| CC1CCN(c2nc3c(c(=O)[nH]c(=O)n3C)n2CCCc2ccccc2)CC1 | – | 10.4 µM (active) |
| CCC1CCCCN1C(=S)Nc1ccc(S(=O)(=O)Nc2ncccn2)cc1 (stereo unspecified) | – | 10.4 µM (active) |
| Cc1csc(=O)n1CC(=O)OCC(=O)N(CC(C)C)c1c(N)n(Cc2ccccc2)c(=O)[nH]c1=O | 22.2 | – |
| CCOc1ccc2nc(Cl)c(C3CC(c4ccccc4)=NN3C(=O)c3cccs3)cc2c1 (stereo unspecified) | – | 8.28 µM (active) |
| CCCOc1cccc(C(=O)NCCCNC(=O)c2cccnc2)c1 | 95.6 | – |
| CN1CCN(S(=O)(=O)c2cccc(C(=O)N3CCc4ccccc43)c2)CC1 | -2.85 | – |
| COc1ccc(N2CCN(Cc3cc(=O)oc4ccc5ccccc5c34)CC2)cc1 | 0 | – |
| COCc1cc(C)n(CC(=O)NCC2CCCO2)c(=O)c1C#N (stereo unspecified) | -2.85 | – |
| COc1cccc(C(=O)Nc2nnc(S(=O)(=O)N(C)c3ccccc3)s2)c1 | 3.28 | – |
| O=C(CN(CC1CCCO1)C(=O)CNS(=O)(=O)c1ccc(F)cc1)NCc1ccco1 (stereo unspecified) | 19.6 | – |

| SMILES | activity change, negative = inhibition [%] | Potency |
| --- | --- | --- |
| COc1ccc(NC(=O)CNC(=O)Cn2ccc3ccccc3c2=O)c(OC)c1 | -5.69 | – |
| CC(C)=CCCC(C)CN1CCC(n2nccc2NC(=O)c2ccccc2)CC1 (stereo unspecified) | – | 14.7 µM (active) |
| CCc1ccc(OCC(=O)N(Cc2ccccc2)C2CCS(=O)(=O)C2)cc1 (stereo unspecified) | -19.5 | – |
| CCCc1cc(-c2n[nH]c(=S)n2CC)c2ccccc2n1 | – | 1.65 µM (active) |
| CCOc1ccccc1C1CC(c2ccccc2)Nc2nc(N)nn21 (stereo unspecified) | 3.66 | – |
| Cc1cccc(NC(=O)C2CCN(S(=O)(=O)c3cccc4cccnc34)CC2)c1 | – | 5.86 µM (active) |
| C/C=C(\C)C(=O)N1CC2(CC(c3cccc(NC(=O)CCCCC)c3)=NO2)C[C@@H]1C(N)=O (stereo partly specified) | 23.1 | – |
| CC(=O)N1CCN(CC(c2ccccc2)c2ccccc2)CC1 | 0 | – |
| O=C(NCc1ccccn1)c1c(O)c2c([nH]c1=O)CCCC2 | – | 7.38 µM (active) |
| CCOC(=O)c1cnc(-n2nc(C)cc2C)nc1-n1nc(C)cc1C | 26 | – |
| CCOC(=O)N1CCN(Cc2nc3cc(NC(C)=O)ccc3n2C)CC1 | -19.3 | – |
| CN(CC(=O)NCc1ccc(Cl)cc1)S(=O)(=O)c1cccs1 | 22.6 | – |
| CN(C1CCS(=O)(=O)C1)S(=O)(=O)c1ccc2ccccc2c1 (stereo unspecified) | 17.6 | – |
| Cc1cc(C)nc(NS(=O)(=O)c2ccc(N3C(=O)C4CCCCC4C3=O)cc2)n1 (stereo unspecified) | 77.2 | – |
| COc1ccc2[nH]c3ccc(OC)cc3c2c1 | 3.15 | – |
| CCOC(=O)c1[nH]cnc1C(=O)Nc1ccccc1C | -23.1 | – |
| O=C(CCl)Nc1cccc(CP(=O)(c2ccccc2)c2ccccc2)c1 | – | 6.57 µM (active) |
| O=C(NCCc1ccccc1)C1CC1 | 24.6 | – |
| CC(=O)c1c(C)[nH]c(C(=O)N2CCN(S(=O)(=O)c3ccc(F)c(F)c3)CC2)c1C | 2.87 | – |
| Cc1cccc(-n2nc3c(c2NC(=O)c2cc4ccccc4o2)CS(=O)(=O)C3)c1 | -14.9 | – |
| CC1CCN(C2=NC(=O)/C(=C/c3cn[nH]c3-c3ccccc3)S2)CC1 | – | 13.1 µM (active) |
| COc1ccc(N(CC(=O)Nc2ccc(C)cc2C)S(=O)(=O)c2ccccc2[N+](=O)[O-])c(OC)c1 | -0.583 | – |

| SMILES | activity change, negative = inhibition [%] | Potency |
| --- | --- | --- |
| CC1CCN(c2c(NCc3ccc(C(=O)NCc4ccccc4)cc3)c(=O)c2=O)CC1 | 1.19 | – |
| N/C(=N\OC(=O)N1c2ccccc2Sc2ccccc21)c1ccc(Br)cc1 | – | 10.4 µM (active) |
| Cc1cnc(C)c(N2CCN(C(=O)C3CCC(=O)N(CCc4cccc(F)c4)C3)CC2)n1 (stereo unspecified) | – | 14.7 µM (active) |
| CCOc1ccc(NC(=O)Nc2ccc(N(C)C(C)=O)cc2)cc1 | – | 16.5 µM (active) |
| Cn1c(CC2Sc3ccccc3NC2=O)nnc1SCC(=O)c1ccc(Cl)cc1 (stereo unspecified) | -8.32 | – |
| CCn1c(-c2ccoc2C)n[nH]c1=S | -2.97 | – |
| Cc1cc(=O)n2[nH]c(-c3cccc(Cl)c3)cc2n1 | -30.1 | – |
| COc1cccc(NC(=O)CN(C)C(=O)c2cc(C3CC3)nn2-c2ccccc2)c1 | -26.3 | – |
| O=C(CCc1ccccc1)Nc1ccnn1C1CCN(Cc2ccc(OCCO)cc2)CC1 | 15.8 | – |
| CNS(=O)(=O)c1cccc(C(=O)NCC2CCCCC2)c1 | 17.8 | – |
| CC(OC(=O)c1ccccc1NCCO)C(=O)Nc1ccnn1C(C)C (stereo unspecified) | 9.28 | – |
| CC(=O)c1c(C)oc2ccc(NS(=O)(=O)c3ccccc3)cc12 | 27 | – |
| COc1ccccc1CNC(=O)C1CCN(S(=O)(=O)c2ccc3c(c2)CC(C)N3C(=O)C2CC2)CC1 (stereo unspecified) | 3.97 | – |
| COc1cc(OC)c(NC(=O)C2CCCN2C(=O)OCc2ccccc2)cc1Cl (stereo unspecified) | -25.4 | – |
| COC(=O)c1ccccc1OCC(=O)N1CCN(c2ccc(Cl)cc2)CC1 | 10.6 | – |
| CCC(C)N(C(=O)COC(=O)c1nc(Cl)ccc1Cl)C1CCS(=O)(=O)C1 (stereo unspecified) | 8.59 | – |
| O=C(c1c(F)cccc1F)N1CCN(c2ncc(Br)cn2)CC1 | 8.96 | – |
| CC1Cc2ccccc2N1C(=O)CSc1nnc(-c2ccc(S(=O)(=O)N3CCCC3)cc2)n1C (stereo unspecified) | -27.2 | – |
| COc1ccc(C(=O)OCC(=O)c2ccc(C)c(S(=O)(=O)N3CCOCC3)c2)cc1OC | 5.96 | – |
| CC(C)(CNC(=O)c1cc(=O)[nH]c2ccccc12)N1CCOCC1 | -11.1 | – |
| Cc1coc2c1c(C)cc1oc(=O)c(CC(=O)NCC(=O)N[C@H](C(=O)O)C(C)C)c(C)c12 | -0.522 | – |
| COc1ccc(CN(Cc2ccc(OC)cc2)C(=O)c2cccs2)cc1 | -6.73 | – |

| SMILES | activity change, negative = inhibition [%] | Potency |
| --- | --- | --- |
| CC(C)(c1ccccc1)c1ccc(OCCN2CCCC2)cc1 | 109 | – |
| O=C1CC2(CC(c3ccc(Cl)cc3)=NO2)C(=O)N1c1ccccc1 (stereo unspecified) | -4.38 | – |
| CCc1cccc(NC(=O)COC(=O)C2CCN(c3ccc(C(F)(F)F)cn3)CC2)c1 | 0 | – |
| N#C/C(=C/c1ccc(Cl)cc1)NC(=O)c1ccccc1 | – | 3.7 µM (active) |
| O=C(Nc1ccc(OCC(=O)N2CCOCC2)cc1)c1cc(F)c(F)cc1Cl | -15.8 | – |
| COc1ccc(N2CCN(C(=O)C3CCN(S(=O)(=O)c4ccc(C)cc4)CC3)CC2)cc1 | 6.26 | – |
| COc1ccc(OC)c(-c2csc(-c3cccs3)n2)c1 | 69 | – |
| O=C1N=C(N2CCOCC2)S/C1=C\C=C/c1ccccc1 | 56.5 | – |
| CNS(=O)(=O)c1cccc(C(=O)OCCCC(=O)c2ccccc2)c1 | -12.1 | – |
| Cc1ccc(S(=O)(=O)NCCC(=O)NNC(=O)C2COc3ccccc3O2)cc1 (stereo unspecified) | -4.98 | – |
| COc1ccccc1NC(=O)CSc1nnc(Cn2nnc(-c3ccccc3)n2)n1-c1ccccc1 | – | 7.38 µM (active) |
| Cc1nnc2n1N=C(c1ccccc1)CS2 | 22 | – |
| CCc1cccc(C)c1N(C(=O)Cn1c(CO)nc2ccccc21)C(C)COC (stereo unspecified) | 0.927 | – |
| Nc1ccc(C(=O)Nc2ccccc2N)cc1 | 1.66 | – |
| CCOc1ccccc1C(=O)NCc1ccco1 | 9 | – |
| COc1ccc(NC(=S)N2CCC(NC(=O)c3cccc(F)c3)CC2)cc1 | 23.6 | – |
| CCOC(=O)Cn1c(CN(Cc2ccccc2)Cc2ccccc2)nc2c1c(=O)[nH]c(=O)n2C | – | 3.29 µM (active) |
| CCN(CCO)C(=S)Nc1cc(C(=O)OC)ccc1C(=O)OC | 36.6 | – |
| CC(C)CCN1CCN=C1N(C)C | 0 | – |
| Cc1nnc(SCC(=O)Nc2ccc(S(=O)(=O)Nc3ccc(Cl)nn3)cc2)s1 | -22.5 | – |
| Cc1ccc(OCCNC(=O)CCNS(=O)(=O)c2ccc(Br)cc2)cc1 | 71.1 | – |
| O=S(=O)(Nc1ccc(-n2cnnn2)cc1)c1ccc(Cl)cc1 | -0.496 | – |

| SMILES | activity change, negative = inhibition [%] | Potency |
| --- | --- | --- |
| O=C(COc1ccc(S(=O)(=O)N2CCOCC2)cc1Cl)N1CCOCC1 | -9.66 | – |
| COc1ccc2oc(C(=O)NCc3ccco3)c(C)c2c1 | 24.1 | – |
| CCN1C(=O)/C(=C2/Sc3ccccc3N2CCCS(=O)(=O)O)SC1=S | 61.5 | – |
| COC(=O)CC1=NN(c2ccccc2)C(=O)C1 | – | 5.22 µM (active) |
| COc1cccc(NC(=O)CN2CCN(CC(=O)Nc3ccccc3Cl)CC2)c1 | -11 | – |
| Cc1ccc(Cc2nnc(SCC(=O)Nc3ccc(C)cc3C)[nH]c2=O)cc1 | 31.1 | – |
| CCOC(=O)C(Cc1ccccc1)NC(=O)CCC(=O)c1ccc(OC)cc1 (stereo unspecified) | 28.2 | – |
| COC(=O)C1(C)CC1(c1ccccc1)c1ccccc1 (stereo unspecified) | -11.4 | – |
| COc1ccc(NC(=O)c2cccc(Cl)c2)c[n+]1[O-] | 43.4 | – |
| COc1ccc(CCC(C)N2CCc3ccccc3C2)cc1 (stereo unspecified) | 1.99 | – |
| Cc1n[nH]c(=O)c2c(NC(=O)COC(=O)c3ncc(Cl)c(Cl)c3Cl)oc(C)c12 | 22 | – |
| Cc1ccc(OC(=O)c2c(C)nn(-c3ccccc3)c2C)cc1 | 101 | – |
| COCCNC(=S)N/N=C/c1c(C)[nH]c2ccccc12 | -2.14 | – |
| COC(=O)CC1=NN(c2nc(C)cc(C)n2)C(=O)C1 | -5.91 | – |
| Cc1cccn2c(=O)c3cc(C(=O)NC4CCCCC4)sc3nc12 | -22.1 | – |
| O=C(CCCCO)c1ccc(O)c(Cl)c1 | 104 | – |
| C=CCNC(=S)N/N=C/c1ccc(OCc2ccccc2)cc1 | 10.7 | – |
| Cc1ccc(Cn2ccc(NC(=O)c3cc(C(C)C)on3)n2)cc1 | -25.9 | – |

From PubChem BioAssay AID504834 (National Center for Advancing Translational Sciences (NCATS), 2011)
